# Bioassay records (PubChem BioAssay)
# PMP22 txn = modulators of PMP22 gene transcription in S16 Schwann cells; S16 Pmp22-F2sN Schwann cells, FLuc/NLuc coincidence luminescence, 24 h; Potency, µM (series often up to 57.5 µM), hits mostly inhibitors; 43,000 compounds, 2% hits; AID 1508649; active means clear falling dose curves in both reporters; inconclusive means both reporters move, but less clearly or upward; inactive means either reporter flat; the % is the NLuc reporter signal
#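 Schwann cells carrying the coincidence reporter were exposed to library compounds for 24 h at 37C, then lysed and read for FLuc and, after quenching, NLuc luminescence on a CCD imager.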
# OvCa metastasis = ovarian cancer metastasis inhibition, 3D TME model; 46,000 compounds, 0.1% hits; SKOV3ip1-GFP adhesion/invasion on 3D omental model, fluorescence; Potency, µM (titrated, usually from 45.8 µM), most hits filed as inhibitors; further: nearly all actives have a fitted effect of over 65% in size
#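 A 3D layer of primary human omental fibroblasts, mesothelial cells, fibronectin and collagen I, grown 48 hr, received SKOV3ip1-GFP cells in serum-free medium plus compounds at 0.36-46 umol/L. After 2 hr RT and 16 hr 37 C, fixed adherent GFP cells were counted; normalized to DMSO and tomatine.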
# S16 F2sN tox = S16 Schwann cell cytotoxicity | 43,000 compounds, 0.48% hits | Potency, µM (top dose mostly 57.5 µM), most hits filed as cytotoxic | S16 Pmp22-F2sN Schwann cells viability, CellTiter-Glo, 24 h | AID 1508642; further: nearly all actives have a fitted effect of over 65% in size
#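 Used to flag compounds lowering reporter output through toxicity, this quantitative HTS measures ATP-based CellTiter-Glo luminescence in S16 Pmp22-F2sN Schwann cells after 24 h compound exposure at 37C.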
# p53null 39C tox = p53 null cell cytotoxicity, nonpermissive temperature. 55,000 compounds, 0.97% hits. AID 904. Potency, µM (series often up to 46.1 µM), most hits filed as cytotoxic. H1299 p53-null (neo) cells, 39C, ATPlite viability, 24 h; further: nearly all actives have a fitted effect of over 50% in size
#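 ATP-luminescence viability readout (ATPlite, 20 min RT) after 24 hr compound treatment at 39C of H1299-neo or H1299-p53A138V cells; titration up to 46 uM; normalized to DMSO and 100 uM tamoxifen; Hill-fit AC50.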
# mTORC1 inh = reduces mTORC1 signaling in Tsc2 and p53 null MEF cells. Tsc2-/- p53-/- MEF, phospho-rpS6 immunofluorescence/PI, 24 h. Potency, µM (doses to about 38.3 µM), actives largely listed as inhibitors. 44,000 compounds, 0.78% hits. AID 493208; further: nearly all actives have a fitted effect of over 50% in size
#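 Read-out: phospho-S6 Alexa-488 intensity over PI intensity per well, scored as % active cells using thresholds from rapamycin (7.5 nM) and DMSO controls. Tsc2-/-, p53-/- MEFs exposed to compound for 24 h; PI cell count recorded as viability.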
# p53null 32C tox = kills p53 null cells at the permissive temperature. Potency, µM (titrated, usually from 46.1 µM), usual class: cytotoxic. 55,000 compounds, 0.62% hits. H1299-neo p53 null cells, ATP luminescence, 24 h, 32C. AID 903; further: nearly all actives have a fitted effect of over 55% in size
#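 We seeded p53-null H1299-neo cells, incubated them overnight at 37C, and added compounds across a range up to 46 uM. After 24 hours at 32C, ATP reagent was applied for 20 min at room temperature and luminescence recorded.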
# NLuc sat counter = counter-screen for PMP22 expression modulators: NanoLuc inhibition, saturating substrate; shares compounds with PMP22 txn; Secreted NLuc enzyme (filtered S16 cell medium), Nano-Glo luminescence; Potency, µM (titrated, usually from 57.5 µM), most hits filed as inhibitors; 690 compounds, 4% hits; AID 1508638
# NLuc Km counter = NanoLuc inhibition at Km substrate, PMP22 artifact check; shares compounds with PMP22 txn; secreted NLuc enzyme, coelenterazine luminescence, Km conditions; Potency, µM (titrated, usually from 57.5 µM), actives largely listed as inhibitors; 690 compounds, 5% hits
# FLuc ctr PMP22 = counter-screen for PMP22 expression modulators: firefly luciferase inhibition; shares compounds with PMP22 txn; purified P. pyralis FLuc, luminescence, 10 min; Potency, µM (series often up to 57.5 µM), hits mostly inhibitors; 690 tested, under 10 active; AID 1508640
# Target sequence (P08659 whole entry, looked up): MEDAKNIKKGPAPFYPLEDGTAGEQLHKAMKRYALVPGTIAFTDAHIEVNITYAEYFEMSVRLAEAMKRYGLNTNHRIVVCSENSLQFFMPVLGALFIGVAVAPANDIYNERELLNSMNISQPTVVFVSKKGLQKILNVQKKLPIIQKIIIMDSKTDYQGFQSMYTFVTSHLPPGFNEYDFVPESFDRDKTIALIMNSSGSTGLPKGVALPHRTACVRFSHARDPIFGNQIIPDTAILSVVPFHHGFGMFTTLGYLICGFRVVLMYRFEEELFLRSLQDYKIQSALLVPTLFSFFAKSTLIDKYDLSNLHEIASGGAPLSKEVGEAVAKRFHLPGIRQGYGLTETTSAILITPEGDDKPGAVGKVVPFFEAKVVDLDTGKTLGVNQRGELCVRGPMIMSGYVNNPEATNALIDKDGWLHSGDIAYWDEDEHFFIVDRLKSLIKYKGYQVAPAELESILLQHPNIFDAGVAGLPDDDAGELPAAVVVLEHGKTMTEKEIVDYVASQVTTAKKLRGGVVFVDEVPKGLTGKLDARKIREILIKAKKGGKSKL
# S16 viab conf = confirmation of cytotoxicity in S16 Pmp22-F2sN Schwann cells (luciferase reporters placed in the Pmp22 gene); shares compounds with PMP22 txn; S16 Schwann cells viability, CellTiter-Glo ATP luminescence, 24 h; Potency, µM (doses to about 57.5 µM), hits mostly cytotoxic; 690 compounds, 7% hits; AID 1508641
# PMP22 txn conf = confirmation of modulators of PMP22 gene transcription in S16 cells; AID 1508646; Potency, µM (titrated, usually from 57.5 µM), most hits filed as inhibitors; S16 Schwann cells Pmp22-F2sN, dual luciferase, 24 h; shares compounds with PMP22 txn; 690 compounds, 22% hits; active means clear falling dose curves in both reporters; inconclusive means both reporters move, but less clearly or upward; inactive means either reporter flat; the % is the FLuc reporter signal
# A number is an active result; n = inactive; u = inconclusive; x = no result given. Compounds with a hit are over-represented: about 3% of the library has one in this group of screens. Unless noted, the call rests on the fitted dose curve; in most records, active means well fitted curve in the direction sought with a large enough effect; inconclusive means small, poorly fitted or top-dose-only effect, or another doubt; inactive means no such curve, though single readings can be large; an effect the other way counts as inactive or inconclusive.
SMILES,PMP22 txn,OvCa metastasis,S16 F2sN tox,p53null 39C tox,mTORC1 inh,p53null 32C tox,others
COc1c(OCCCN2CCOCC2)ccc2c3n(c(=NC(=O)c4cnc(N)nc4)nc12)CCN3,x,n,x,x,x,x,
COc1ccc(NC(=O)c2cnc[nH]2)cc1,n,n,n,7.94µM,n,17.8µM,
COC(=O)c1ccccc1NC(=O)CCS(=O)(=O)c1nc(-c2ccc3c(c2)OCO3)cc(C(F)(F)F)n1,14µM,n,n,u,n,n,NLuc sat counter=n;NLuc Km counter=n;FLuc ctr PMP22=n;S16 viab conf=n;PMP22 txn conf=19µM
Cc1ccc(CSc2nc3cccnc3n2Cc2ccc(C(=O)NC3CCCCC3)cc2)cc1,u,u,n,11.2µM,n,12.6µM,
c1ccc(N2CCN(c3ncnc4c3nc3n4CCCC3)CC2)cc1,u,n,u,n,n,n,
Cc1c(C(=O)Nc2ccc(F)cc2)oc2ccc(S(=O)(=O)N3CCCCCC3)cc12,15µM,n,n,n,n,n,NLuc sat counter=n;NLuc Km counter=n;FLuc ctr PMP22=n;S16 viab conf=n;PMP22 txn conf=n
Cc1cccc2c1-c1sc(C(=O)N(C)c3cccc(C(F)(F)F)c3)cc1CO2,n,n,n,n,n,n,
CCOC(=O)c1ccccc1NC(=O)Cn1c(=O)n(Cc2ccccc2)c(=O)c2c(C)c(C)sc21,17.8µM,n,n,n,u,n,NLuc sat counter=n;NLuc Km counter=n;FLuc ctr PMP22=n;S16 viab conf=n;PMP22 txn conf=n
OC[C@H]1O[C@@H](Oc2ccc(O)cc2)[C@H](O)[C@@H](O)[C@H]1O,x,n,x,x,x,x,
COc1ccc(-n2c(/C=C/c3cc(OC)c(OC)cc3OC)nc3cc4ccccc4cc3c2=O)cc1Cl,n,n,n,n,u,n,
CCOCCCn1c(=N)c(C(=O)NCC2CCCO2)cc2c(=O)n3cccc(C)c3nc21 (configuration not stated),16µM,n,n,n,n,n,NLuc sat counter=n;NLuc Km counter=n;FLuc ctr PMP22=n;S16 viab conf=n;PMP22 txn conf=u
O=C1[C@H](Cc2ccc(O)cc2)N2C(=O)CCN(C(=O)NCc3ccccc3)[C@H]2CN1Cc1cccc2ccccc12,x,n,x,x,x,x,
COc1cc2c(=O)c(C(=O)c3ccc(C)c(C)c3)cn(Cc3ccccc3F)c2cc1OC,17µM,n,n,n,n,n,NLuc sat counter=0.39µM;NLuc Km counter=0.48µM;FLuc ctr PMP22=n;S16 viab conf=n;PMP22 txn conf=u
Cc1ccc(C)c(Nc2nn3c(=O)c4ccc(C(=O)NCc5cccs5)cc4nc3s2)c1,13.4µM,n,u,n,u,u,NLuc sat counter=n;NLuc Km counter=u;FLuc ctr PMP22=n;S16 viab conf=u;PMP22 txn conf=u
COc1ccc(NC(=O)c2ccc3c(SCC(=O)O)c4c(nc3c2)CCCC4)cc1OC,n,n,u,n,n,n,
O=C(CCS(=O)(=O)c1nc(-c2ccc3c(c2)OCO3)cc(C(F)(F)F)n1)Nc1ccccc1F,u,u,n,n,n,n,
CC(C)c1cc(C(C)C)c(CC(=O)NS(=O)(=O)Oc2c(C(C)C)cccc2C(C)C)c(C(C)C)c1,x,n,x,x,x,x,
